Results published in PubChem BioAssay (Tox21).
Records with an inconclusive call do not appear. Calls of active or inactive are those of the source. Calls come from the whole dose curve; as a rule, active = well fitted curve in the direction sought with a large enough effect in the repeat runs; inconclusive = weak or mixed curves; inactive = no such curve, though single readings can be large; an effect the other way counts as inactive or inconclusive.

Key:
[1] = molecular target: Cytochrome P450 2D6 (Homo sapiens) (UniProt P10635); assay: Cytochrome P450 Family 2 Subfamily D Member 6 (CYP2D6) small molecule antagonists: luciferase reporter qHTS assay (AID 1671196); settings: P450-Glo CYP2D6 enzyme assay, luciferin luminescence, 1 h; series mostly up to 115 µM; note: potency is the fitted concentration of half-maximal effect
Outline: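 CYP2D6 enzyme–substrate mix was held with compound for 10 min at room temperature, then NADPH regeneration solution was added and the reaction ran 1 h at room temperature. Luciferin product was detected by luminescence after 20 min with detection reagent.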

[2] = molecular target: Cytochrome P450 2C9 (Homo sapiens) (UniProt P11712); assay: Cytochrome P450 Family 2 Subfamily C Member 9 (CYP2C9) small molecule antagonists: luciferase reporter qHTS assay (AID 1671198); settings: P450-Glo CYP2C9 enzyme assay, luciferin luminescence; series mostly up to 115 µM; note: potency is the fitted concentration of half-maximal effect
Outline: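 Enzyme-substrate mix preincubated with compound 10 min at room temperature; reaction started with NADPH regeneration solution, 1 h 37C. Luminescent luciferin product read after 20 min detection reagent.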

[3] = molecular target: Voltage-gated inwardly rectifying potassium channel KCNH2 (Homo sapiens) (UniProt Q12809); assay: Human Ether-a-go-go-Related Gene (hERG) channel small molecule antagonists: fluorescence cell-based qHTS assay (AID 1671200); settings: hERG-U2OS cells, FluxOR thallium flux fluorescence; series mostly up to 76.8 µM; note: potency is the fitted concentration of half-maximal effect
Outline: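 Thallium flux as potassium surrogate: FluxOR II dye loaded 1 h at room temperature into hERG-expressing U2OS cells, then stimulus buffer added after 10 min. Kinetic 480 nm excitation/540 nm emission read, 2 min.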

[4] = molecular target: Cytochrome P450 3A4 (Homo sapiens) (UniProt P08684); assay: Cytochrome P450 Family 3 Subfamily A Member 4 (CYP3A4) small molecule antagonists: luciferase reporter qHTS assay (AID 1671201); settings: P450-Glo CYP3A4 enzyme, luciferin luminescence, 1 h; series mostly up to 115 µM
Outline: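 Recombinant human CYP3A4 converts a proluciferin substrate to luciferin over 1 h at room temperature after NADPH regeneration solution is added (compound preincubated 10 min); detection reagent stops reaction, luminescence read 20 min later as relative units.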

[5] = molecular target: Cytochrome P450 1A2 (Homo sapiens) (UniProt P05177); assay: Cytochrome P450 Family 1 Subfamily A Member 2 (CYP1A2) small molecule antagonists: luciferase reporter qHTS assay (AID 1671199); settings: P450-Glo CYP1A2 enzyme, luciferin luminescence, 1 h; series mostly up to 53 µM; note: potency is the fitted concentration of half-maximal effect
Outline: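 Human CYP1A2 activity measured with a P450-Glo proluciferin substrate; compounds in DMSO preincubated 10 min at room temperature with enzyme-substrate mix, then NADPH regeneration system added for 1 h. Luciferin detection reagent, 20 min, luminescence read.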

Measured: Potency
Note: nearly all actives have a fitted effect of over 50% in size.

Sequence of Voltage-gated inwardly rectifying potassium channel KCNH2 (Homo sapiens) (Q12809 whole entry, looked up): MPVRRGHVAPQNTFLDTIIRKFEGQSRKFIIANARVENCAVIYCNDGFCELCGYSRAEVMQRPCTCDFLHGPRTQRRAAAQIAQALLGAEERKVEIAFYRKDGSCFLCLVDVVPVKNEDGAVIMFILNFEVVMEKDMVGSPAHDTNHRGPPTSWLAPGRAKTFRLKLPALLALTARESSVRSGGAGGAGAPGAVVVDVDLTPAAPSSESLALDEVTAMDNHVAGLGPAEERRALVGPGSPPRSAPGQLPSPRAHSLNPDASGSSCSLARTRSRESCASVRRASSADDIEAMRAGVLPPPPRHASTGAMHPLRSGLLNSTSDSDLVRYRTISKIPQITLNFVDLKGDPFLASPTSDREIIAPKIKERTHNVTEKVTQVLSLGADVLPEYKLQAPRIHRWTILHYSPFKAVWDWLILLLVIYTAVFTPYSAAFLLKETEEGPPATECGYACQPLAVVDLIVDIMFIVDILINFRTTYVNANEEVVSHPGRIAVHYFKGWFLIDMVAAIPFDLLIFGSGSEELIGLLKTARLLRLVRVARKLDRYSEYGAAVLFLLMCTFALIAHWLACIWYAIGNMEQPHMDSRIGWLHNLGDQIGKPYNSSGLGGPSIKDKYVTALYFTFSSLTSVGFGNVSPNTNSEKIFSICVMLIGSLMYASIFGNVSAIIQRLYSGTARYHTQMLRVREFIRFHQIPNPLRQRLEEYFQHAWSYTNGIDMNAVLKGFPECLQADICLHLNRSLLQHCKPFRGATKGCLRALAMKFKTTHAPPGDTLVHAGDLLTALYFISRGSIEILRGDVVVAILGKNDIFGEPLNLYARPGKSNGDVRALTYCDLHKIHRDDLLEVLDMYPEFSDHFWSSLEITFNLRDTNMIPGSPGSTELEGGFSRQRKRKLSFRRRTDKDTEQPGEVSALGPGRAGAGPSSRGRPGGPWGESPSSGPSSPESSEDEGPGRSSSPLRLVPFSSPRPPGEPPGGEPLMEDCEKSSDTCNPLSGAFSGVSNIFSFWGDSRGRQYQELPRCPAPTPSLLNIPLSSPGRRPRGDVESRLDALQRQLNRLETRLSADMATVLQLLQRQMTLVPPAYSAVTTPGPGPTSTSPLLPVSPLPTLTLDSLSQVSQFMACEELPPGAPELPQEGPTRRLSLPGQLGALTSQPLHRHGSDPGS
Sequence of Cytochrome P450 2D6 (Homo sapiens) (P10635 whole entry, looked up): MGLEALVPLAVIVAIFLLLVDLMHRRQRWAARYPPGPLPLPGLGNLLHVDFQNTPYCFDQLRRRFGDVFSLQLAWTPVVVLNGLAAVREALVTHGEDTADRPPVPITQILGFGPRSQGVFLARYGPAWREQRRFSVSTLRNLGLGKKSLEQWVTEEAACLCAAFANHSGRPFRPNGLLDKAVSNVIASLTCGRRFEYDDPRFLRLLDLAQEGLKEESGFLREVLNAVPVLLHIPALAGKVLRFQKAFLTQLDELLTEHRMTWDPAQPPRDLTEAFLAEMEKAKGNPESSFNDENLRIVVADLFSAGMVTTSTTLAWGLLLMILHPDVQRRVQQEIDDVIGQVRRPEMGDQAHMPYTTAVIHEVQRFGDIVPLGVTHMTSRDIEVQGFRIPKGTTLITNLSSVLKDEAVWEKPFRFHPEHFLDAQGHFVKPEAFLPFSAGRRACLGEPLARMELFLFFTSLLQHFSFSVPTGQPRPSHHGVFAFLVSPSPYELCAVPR
Sequence of Cytochrome P450 3A4 (Homo sapiens) (P08684 whole entry, looked up): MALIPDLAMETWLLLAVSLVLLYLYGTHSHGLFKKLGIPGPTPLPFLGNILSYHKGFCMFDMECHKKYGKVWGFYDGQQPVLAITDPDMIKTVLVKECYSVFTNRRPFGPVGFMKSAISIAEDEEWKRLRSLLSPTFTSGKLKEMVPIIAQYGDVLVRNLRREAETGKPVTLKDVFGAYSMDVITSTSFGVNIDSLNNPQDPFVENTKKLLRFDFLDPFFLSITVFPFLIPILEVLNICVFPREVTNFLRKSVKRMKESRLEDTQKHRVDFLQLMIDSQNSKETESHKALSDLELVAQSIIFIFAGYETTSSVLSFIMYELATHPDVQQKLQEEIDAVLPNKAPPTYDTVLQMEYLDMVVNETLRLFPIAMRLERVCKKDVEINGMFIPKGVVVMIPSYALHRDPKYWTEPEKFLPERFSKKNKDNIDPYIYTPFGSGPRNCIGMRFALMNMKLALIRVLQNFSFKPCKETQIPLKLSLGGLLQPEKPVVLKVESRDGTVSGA
Sequence of Cytochrome P450 2C9 (Homo sapiens) (P11712 whole entry, looked up): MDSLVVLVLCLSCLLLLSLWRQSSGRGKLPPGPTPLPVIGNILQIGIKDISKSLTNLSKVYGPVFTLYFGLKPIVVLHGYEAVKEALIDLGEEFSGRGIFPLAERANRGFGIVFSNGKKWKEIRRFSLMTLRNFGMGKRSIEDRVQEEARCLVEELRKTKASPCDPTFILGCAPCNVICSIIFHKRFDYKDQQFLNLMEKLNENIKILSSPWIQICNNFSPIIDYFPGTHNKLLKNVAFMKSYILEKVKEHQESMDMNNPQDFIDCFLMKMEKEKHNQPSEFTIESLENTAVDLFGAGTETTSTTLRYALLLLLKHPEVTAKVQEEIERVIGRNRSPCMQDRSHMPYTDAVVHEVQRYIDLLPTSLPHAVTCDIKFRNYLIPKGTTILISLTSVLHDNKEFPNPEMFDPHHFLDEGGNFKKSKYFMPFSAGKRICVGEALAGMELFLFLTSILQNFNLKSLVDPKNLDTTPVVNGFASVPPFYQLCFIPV
Sequence of Cytochrome P450 1A2 (Homo sapiens) (P05177 whole entry, looked up): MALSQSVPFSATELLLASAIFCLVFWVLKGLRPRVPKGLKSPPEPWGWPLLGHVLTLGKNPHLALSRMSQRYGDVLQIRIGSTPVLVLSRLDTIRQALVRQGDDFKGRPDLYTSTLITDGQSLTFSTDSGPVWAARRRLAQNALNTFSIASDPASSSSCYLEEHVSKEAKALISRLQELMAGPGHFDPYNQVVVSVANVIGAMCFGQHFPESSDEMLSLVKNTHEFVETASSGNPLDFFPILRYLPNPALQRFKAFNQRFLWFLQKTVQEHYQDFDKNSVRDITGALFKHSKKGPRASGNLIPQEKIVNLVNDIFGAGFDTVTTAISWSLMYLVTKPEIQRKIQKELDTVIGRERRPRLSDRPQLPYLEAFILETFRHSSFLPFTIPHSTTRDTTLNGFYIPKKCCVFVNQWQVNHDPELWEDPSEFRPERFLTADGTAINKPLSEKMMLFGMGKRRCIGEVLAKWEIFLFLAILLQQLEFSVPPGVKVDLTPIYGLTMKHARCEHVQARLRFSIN

N#CCN(CC#N)CCN(CC#N)CC#N
not listed: [5]
inactive: all other assays above

C=C(C)C(=O)OCCC(C)OC(=O)C(=C)C (stereo unspecified)
inactive: [1] | [3] | [4]
active: [5] 31.7 µM

COC(=O)[C@H]1[C@H]2C[C@@H]3c4[nH]c5cc(OC)ccc5c4CCN3C[C@H]2C[C@@H](OC(=O)COc2ccc(OC)cc2)[C@@H]1OC
active: [1] 17.4 µM | [2] 27.5 µM | [3] 0.601 µM

O=Cc1ccccc1[N+](=O)[O-]
active: [5] 31.7 µM
inactive: [1] | [3] | [4]

O=c1[nH]c2ccccc2c(=O)n1CCCl
active: [5] 5.49 µM
inactive: all other assays above

c1ccc2cnncc2c1
active: [5] 14.2 µM
inactive: all other assays above

NS(=O)(=O)c1cc(C2(O)NC(=O)c3ccccc32)ccc1Cl (stereo unspecified)
inactive: [1] | [2] | [3]

O=C1CC2(CCCC2)CC(=O)N1
inactive: all assays above

Nc1nc(F)nc2c1ncn2[C@@H]1O[C@H](CO)[C@@H](O)[C@@H]1O
active: [1] 34.7 µM
inactive: all other assays above

O=C(O)c1cccc(C(=O)O)n1
inactive: all assays above

C#CC(C)(O)CC(C)C (stereo unspecified)
inactive: all assays above

CC(C)(O)c1ccccc1
inactive: [1] | [3] | [4]

OCc1ccccn1
inactive: all assays above
